Only some compounds are listed: those with a hit (about 4.6% of all), similar ones and a draw of the others.
LASV entry inh: qHTS for Inhibitors of binding or entry into cells for Lassa Virus. Lassa virus pseudotype entry inhibition, cell reporter. Potency, µM (highest dose often 37.9 µM), without a hit: at the highest dose activity change, negative = inhibition, hits mostly inhibitors. 300,000 compounds, 1.2% hits. AID 540256, 2011; calls by dose curve; tested in HEK293 cells; also: nearly all actives have a fitted effect of over 50% in size
VACV Venus inh: qHTS for Stage-Specific Inhibitors of Vaccinia Orthopoxvirus: Venus Reporter Primary qHTS; Vaccinia virus Venus reporter expression, fluorescence; Potency, µM (series often up to 36.5 µM), for inactives: top-dose activity change, negative = inhibition, usual class: inhibitors; 330,000 compounds, 0.46% hits; calls by dose curve; tested in A549 cells; also: nearly all actives have a fitted effect of over 30% in size
Vaccinia mCherry: qHTS for Stage-Specific Inhibitors of Vaccinia Orthopoxvirus: mCherry Reporter Primary qHTS; Vaccinia virus mCherry reporter infection, fluorescence; Potency, µM (highest dose often 36.5 µM), for the others: at the top dose activity change, negative = inhibition, usual class: inhibitors; 310,000 compounds, 0.63% hits; AID 720579, 2013; calls by dose curve; tested in A549 cells; also: nearly all actives have a fitted effect of over 35% in size
HCV inhibitor: qHTS Assay for Inhibitors of Hepatitis C Virus (HCV) | Huh7.5.1 HCVcc-Cre infection, luciferase reporter, 44 h | Potency, µM (doses to about 41.8 µM), for inactives: at the top dose activity change, negative = inhibition, hits mostly inhibitors | 340,000 compounds, 3.4% hits; active = well fitted inhibition curve with a large enough effect; inconclusive = small, poorly fitted or top-dose-only effect, or another doubt; inactive = no such curve, though single readings can be large or run the other way
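Compounds are dispensed onto cells plated 4 h earlier at 1,000 per well, with HCVcc-Cre virus (about 0.5 moi) added next. Following 44 h of culture, luminescent signal is measured for 15 sec after 15 min with substrate at room temperature.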
Marburg entry inh: qHTS for inhibitors of binding or entry into cells for Marburg Virus. Marburg virus pseudotyped entry inhibition, cell reporter. Potency, µM (doses to about 37.8 µM), inactives show top-dose activity change, negative = inhibition, actives largely listed as inhibitors. 300,000 compounds, 1.8% hits; calls by dose curve; tested in HEK293 cells
Starred values were filed as active, the others as inactive; i = inactive; ? = inconclusive; . = no result given; [ ] = dose if it differs, or a comment. % is scaled to controls: 0 for no effect and ±100 for the full control effect; potency is read from the fitted curve at half-maximal effect.

SMILES	LASV entry inh	VACV Venus inh	Vaccinia mCherry	HCV inhibitor	Marburg entry inh
CCC1(C2CCN(C(=O)c3cc4ccccc4o3)CC2)NC(=O)N(CCc2scnc2C)C1=O (stereo unspecified)	.	-10%	-18%	.	.
Nc1nc(CN2CCN(c3ccccc3)CC2)nc(N2CCCc3ccccc32)n1	-19%	.	.	4%	10%
COc1ccc(N=C2C(=Nc3ccc(OC)cc3)N(c3ccc(N(C)C)cc3)C(=S)N2c2ccc(OC)cc2)cc1	-5%	-6%	-5%	1.1µM*	?
Cc1cccc(COCC(Cc2ccccc2)N2CCN(C(=O)c3ccc(Cl)c(Cl)c3)CCC2=O)c1 (stereo unspecified)	15µM*	?	?	?	-45%
CN1CCN(Cc2cccc(Oc3ccccc3)c2)CC1	?	-3%	-6%	-17%	?
COc1ccc(/C(O)=C2\C(=O)C(=O)N(c3cc(C)on3)[C@H]2c2ccccc2OC)cc1C	.	.	.	.	-3%
O=C1[C@H]2[C@H]3[C@H](O)[C@H](O)C/C(=N\OC[C@@H](O)COCc4ccco4)[C@H]3CC[C@H]2C(=O)N1Cc1ccccc1	.	.	.	.	-4%[14.2 µM]
COC(=O)c1c(C)nc2ccccc2c1C(=O)O	0%	4%	-6%	17%	-13%
O=C1[C@H]2[C@@H]3[C@@H](O)[C@H](O)CC(=NOCc4ccccc4)[C@H]3CC[C@H]2C(=O)N1C[C@@H]1CCCO1	.	.	.	.	-7%[14.2 µM]
CC(Oc1ccc(Br)cc1)C(=O)N1CCc2ccccc21 (stereo unspecified)	2%	.	.	5%	-36%
CNCCCOc1ccc(C(C)(C)c2ccccc2)cc1	.	.	.	.	0%
O=C(c1cc(COc2ccc3ncccc3c2)on1)N1CCC(O)CC1	-26%	-20%	-30%	8.9µM*	?
Cc1c(Nc2ccc3nonc3c2[N+](=O)[O-])c(=O)n(-c2ccccc2)n1C	-19%	5%	10%	6%	-5%[46.1 µM]
Cc1[nH]nc(-c2cccnc2)c1N=NN(C)C	?	?	?	?	7.1µM*
CCc1nnc(NC(=O)CSc2nnc(-c3ccccc3NC(=O)c3ccccc3)o2)s1	-2%	-13%	i	11µM*	-1%
COc1ccc(CCNC(=O)c2cc(C)nc3c2c(C)nn3-c2ccc(C)cc2)cc1OC	-14%[46.1 µM]	-19%	-9%	.	.
COc1ccc(-c2nn(-c3ccccc3)cc2C(=O)OCC(=O)c2ccc(C)c([N+](=O)[O-])c2)cc1	4%	-29%	-23%	7.1µM*	-21%
O=C(c1ccc(Cn2c(=S)[nH]c3ccccc3c2=O)cc1)N1CCN(c2ccccn2)CC1	?	?	-24%	11µM*	?
COc1cc(OC)cc(-c2cc3nc(C)c(CCC(=O)NCc4ccccc4)c(C)n3n2)c1	8.9µM*	-25%	?	?	11µM*
COc1ccc(CCNC(=O)CSc2cn(Cc3ccccc3)c3ccccc23)cc1OC	-12%	-25%	-10%	11µM*	-17%
COc1ccc(N(C(=O)c2snc(C(N)=O)c2N)C(C(=O)NCc2ccccc2)c2ccc(F)cc2)c(OC)c1 (stereo unspecified)	8.9µM*	-20%	-22%	?	?
Cc1ccc(-n2c(=O)c3c4c(sc3n(Cc3ccccc3C)c2=O)CCC4)cc1C	21%[46.1 µM]	-19%	-9%	.	-9%[46.1 µM]
CCCCC(=O)NCCNc1nc2c(c(=O)n(C)c(=O)n2C)n1Cc1ccccc1	-3%	2%	-4%	-9%	?
C[C@]12CC[C@H](O)C[C@H]1CC[C@@H]1[C@@H]2C[C@@H](O)[C@]2(C)[C@@H](C3=CC(=O)OC3)CC[C@]12O	.	1.1µM*	1.1µM*	0.56µM*	.
CCN(CC)CCOC(=O)c1ccc(N/C=C(/C#N)c2nc(-c3ccc4c(c3)OCO4)cs2)cc1	15%	0%[7.34 µM]	-9%[7.34 µM]	10µM*	?
SMILES	LASV entry inh	VACV Venus inh	Vaccinia mCherry	HCV inhibitor	Marburg entry inh
CC(=O)Nc1ccc(NC(=O)c2ccc3c(c2)CCN3S(=O)(=O)c2ccc(C)cc2)cc1	12%[46.1 µM]	-11%	-24%	.	7%[46.1 µM]
CCc1ccc(NC(=O)CN(Cc2ccccc2)S(=O)(=O)c2ccc3nc(C)sc3c2)cc1	6%[46.1 µM]	-11%	-10%	.	.
Cc1ccc(-c2nnc(NCc3ccccc3)c3ccccc23)cc1	-10%	-3%	-11%	11µM*	17%
COc1ccc(NS(=O)(=O)c2cccc(NC(=O)C34CCC(CC3)C4)c2)cc1	12µM*	-18%	i	?	?
Cc1ccsc1/C=N/NC(=O)c1cc(-c2ccncc2)nc2ccccc12	?	?	?	?	0.58µM*
c1cncc(-c2nc(NCc3ccco3)c3ccccc3n2)c1	14%	-14%	i	10µM*	-33%
C[C@@H]1C=C[C@](Cc2ccccc2)(C(=O)NCCc2c[nH]c3ccccc23)N1C(=O)c1ccccc1	8.2µM*	-13%	?	-10%[8.37 µM]	?
CCN(CC)CCN(C(=O)c1ccc2c(c1)CCCC2)c1nc2ccc(C)cc2s1	?	-17%	-24%	?	10µM*
C[C@]12CC[C@H](O)C[C@H]1CC[C@@H]1[C@@H]2CC[C@]2(C)[C@@H](C3=CC(=O)OC3)CC[C@]12O	.	1.1µM*	?	2µM*	.
COc1cc(OC)cc(C(=O)NCCSC2CCCCC2)c1	22%[46.1 µM]	-8%	-13%	3.2µM*	9%
O=C(CCc1nnc2n(Cc3ccc(F)cc3)c(=O)c3ccccc3n12)NCCN1CCOCC1	.	-11%	-10%	13%	.
COC(=O)C1=CN(c2ccc(OC)cc2)C=C(C(=O)OC)C1c1cc(OC)c(OC)cc1OC	0.63µM*	-7%	-5%	-14%	-9%
NC1=NC[C@H](Cc2ccc(O)cc2)N1CCCCC1CCCCC1	.	?	8.9µM*	4%[8.37 µM]	.
Clc1ccc(-c2nc(-c3ccccn3)no2)cc1Cl	?	-7%	-1%	1%	2.9µM*
Cc1ccc(C(=O)Nc2ccc(C(=O)NCC3CCCO3)cc2)cc1 (stereo unspecified)	.	.	.	-14%	.
